Reference: the supplement of paper PMC12067093, “Discovery and optimisation of a covalent ligand for TRIM25 and its application to targeted protein ubiquitination” (Chemical Science, 2025)
About 21,000 targets were measured; listed, in parts, are those with the largest changes and a random draw of the rest.

Compound: Cc1cc(ccc1-c1ccccc1)C(=O)N1CCCN(CC1)C(=O)CCl [compound 10]
Assay: probe-labelled cysteine peptide fold change vs DMSO (competition) (log2 fold change); higher = less target engagement (more negative = stronger competition)
Settings: 10 µM; THP-1; incubation time: 4 h
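Also: competitive profiling in live THP-1 cells: cysteine peptides tagged with an iodoacetamide desthiobiotin (IA-DTB) probe, intensity after compound treatment relative to DMSO-treated cells.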

Chain of UniProt P16885 (P16885 whole entry, looked up): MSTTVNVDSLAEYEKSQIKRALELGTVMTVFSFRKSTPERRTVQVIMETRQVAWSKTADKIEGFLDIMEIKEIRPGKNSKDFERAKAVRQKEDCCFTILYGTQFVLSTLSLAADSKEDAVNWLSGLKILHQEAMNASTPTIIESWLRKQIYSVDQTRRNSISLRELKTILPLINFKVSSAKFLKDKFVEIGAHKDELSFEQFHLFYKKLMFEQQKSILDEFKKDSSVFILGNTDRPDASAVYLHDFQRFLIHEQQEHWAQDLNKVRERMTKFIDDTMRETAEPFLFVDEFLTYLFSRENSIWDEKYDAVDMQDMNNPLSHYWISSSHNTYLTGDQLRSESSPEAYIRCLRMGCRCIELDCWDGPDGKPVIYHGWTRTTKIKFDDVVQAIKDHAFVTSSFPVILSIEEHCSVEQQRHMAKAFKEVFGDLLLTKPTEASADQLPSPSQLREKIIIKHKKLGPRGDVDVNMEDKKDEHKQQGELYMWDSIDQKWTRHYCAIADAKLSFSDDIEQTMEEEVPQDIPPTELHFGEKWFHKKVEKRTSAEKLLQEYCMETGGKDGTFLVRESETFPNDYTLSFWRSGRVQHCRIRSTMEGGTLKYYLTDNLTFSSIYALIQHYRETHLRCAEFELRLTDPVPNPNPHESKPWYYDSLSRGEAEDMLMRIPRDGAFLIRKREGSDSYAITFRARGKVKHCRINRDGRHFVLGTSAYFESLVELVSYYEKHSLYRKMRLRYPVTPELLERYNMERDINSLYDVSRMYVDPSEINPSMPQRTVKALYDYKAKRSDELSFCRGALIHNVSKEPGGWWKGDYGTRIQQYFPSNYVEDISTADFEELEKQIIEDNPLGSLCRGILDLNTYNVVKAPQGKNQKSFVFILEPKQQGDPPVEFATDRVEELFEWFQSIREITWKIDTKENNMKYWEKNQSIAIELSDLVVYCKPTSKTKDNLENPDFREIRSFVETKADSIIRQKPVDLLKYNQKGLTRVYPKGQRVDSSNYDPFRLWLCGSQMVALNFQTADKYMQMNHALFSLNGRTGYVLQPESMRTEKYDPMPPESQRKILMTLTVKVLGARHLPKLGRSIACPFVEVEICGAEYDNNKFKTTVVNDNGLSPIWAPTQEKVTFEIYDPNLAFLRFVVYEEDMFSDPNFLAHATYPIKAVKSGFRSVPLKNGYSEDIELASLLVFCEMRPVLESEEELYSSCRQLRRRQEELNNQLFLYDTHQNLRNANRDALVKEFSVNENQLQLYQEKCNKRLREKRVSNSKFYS
Chain of UniProt P08567 (P08567 whole entry, looked up): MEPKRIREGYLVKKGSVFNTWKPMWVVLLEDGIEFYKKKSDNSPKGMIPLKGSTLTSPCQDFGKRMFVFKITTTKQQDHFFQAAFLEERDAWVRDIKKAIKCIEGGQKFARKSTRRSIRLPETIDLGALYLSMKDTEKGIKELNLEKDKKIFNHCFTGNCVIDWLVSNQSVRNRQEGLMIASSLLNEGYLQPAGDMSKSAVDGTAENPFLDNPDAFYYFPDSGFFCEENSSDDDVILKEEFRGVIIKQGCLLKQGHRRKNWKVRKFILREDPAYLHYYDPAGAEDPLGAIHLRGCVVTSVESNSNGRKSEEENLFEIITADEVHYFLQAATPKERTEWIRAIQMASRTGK
Chain of UniProt Q99575 (Q99575 whole entry, looked up): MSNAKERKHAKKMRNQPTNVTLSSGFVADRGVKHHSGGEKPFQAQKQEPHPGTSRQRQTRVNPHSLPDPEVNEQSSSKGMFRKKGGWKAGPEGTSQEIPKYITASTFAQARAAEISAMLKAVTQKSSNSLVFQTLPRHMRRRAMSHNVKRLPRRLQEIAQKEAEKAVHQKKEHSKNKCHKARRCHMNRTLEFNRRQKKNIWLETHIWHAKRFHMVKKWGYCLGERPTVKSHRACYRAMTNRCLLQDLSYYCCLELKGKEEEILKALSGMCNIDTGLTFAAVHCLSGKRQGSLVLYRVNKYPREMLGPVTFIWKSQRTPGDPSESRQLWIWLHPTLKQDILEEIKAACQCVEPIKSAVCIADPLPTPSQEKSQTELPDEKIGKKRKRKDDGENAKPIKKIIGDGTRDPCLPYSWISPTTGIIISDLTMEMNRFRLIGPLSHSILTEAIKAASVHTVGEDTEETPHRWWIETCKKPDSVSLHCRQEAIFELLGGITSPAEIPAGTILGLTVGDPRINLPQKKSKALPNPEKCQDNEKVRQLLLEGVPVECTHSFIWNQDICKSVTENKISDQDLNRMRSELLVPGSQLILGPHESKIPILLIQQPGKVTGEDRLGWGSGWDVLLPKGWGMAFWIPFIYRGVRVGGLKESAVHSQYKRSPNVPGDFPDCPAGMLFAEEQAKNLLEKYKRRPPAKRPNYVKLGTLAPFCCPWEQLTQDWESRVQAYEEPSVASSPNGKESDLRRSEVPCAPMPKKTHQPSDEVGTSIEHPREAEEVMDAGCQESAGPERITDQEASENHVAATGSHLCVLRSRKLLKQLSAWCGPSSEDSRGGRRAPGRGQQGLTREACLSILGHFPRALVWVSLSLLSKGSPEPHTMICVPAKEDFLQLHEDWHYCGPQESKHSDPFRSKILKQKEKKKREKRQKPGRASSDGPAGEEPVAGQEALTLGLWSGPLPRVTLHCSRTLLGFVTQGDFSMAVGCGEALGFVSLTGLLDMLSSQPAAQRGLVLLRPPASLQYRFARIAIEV
Chain of UniProt Q9H8W4 (Q9H8W4 whole entry, looked up): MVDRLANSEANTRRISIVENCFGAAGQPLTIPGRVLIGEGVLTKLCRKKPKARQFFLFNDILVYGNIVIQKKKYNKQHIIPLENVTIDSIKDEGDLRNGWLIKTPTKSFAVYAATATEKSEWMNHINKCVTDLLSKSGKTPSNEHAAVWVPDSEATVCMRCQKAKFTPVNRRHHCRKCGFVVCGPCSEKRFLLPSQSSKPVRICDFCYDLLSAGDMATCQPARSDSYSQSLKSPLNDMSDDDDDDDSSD
Chain of UniProt P46020 (P46020 whole entry, looked up): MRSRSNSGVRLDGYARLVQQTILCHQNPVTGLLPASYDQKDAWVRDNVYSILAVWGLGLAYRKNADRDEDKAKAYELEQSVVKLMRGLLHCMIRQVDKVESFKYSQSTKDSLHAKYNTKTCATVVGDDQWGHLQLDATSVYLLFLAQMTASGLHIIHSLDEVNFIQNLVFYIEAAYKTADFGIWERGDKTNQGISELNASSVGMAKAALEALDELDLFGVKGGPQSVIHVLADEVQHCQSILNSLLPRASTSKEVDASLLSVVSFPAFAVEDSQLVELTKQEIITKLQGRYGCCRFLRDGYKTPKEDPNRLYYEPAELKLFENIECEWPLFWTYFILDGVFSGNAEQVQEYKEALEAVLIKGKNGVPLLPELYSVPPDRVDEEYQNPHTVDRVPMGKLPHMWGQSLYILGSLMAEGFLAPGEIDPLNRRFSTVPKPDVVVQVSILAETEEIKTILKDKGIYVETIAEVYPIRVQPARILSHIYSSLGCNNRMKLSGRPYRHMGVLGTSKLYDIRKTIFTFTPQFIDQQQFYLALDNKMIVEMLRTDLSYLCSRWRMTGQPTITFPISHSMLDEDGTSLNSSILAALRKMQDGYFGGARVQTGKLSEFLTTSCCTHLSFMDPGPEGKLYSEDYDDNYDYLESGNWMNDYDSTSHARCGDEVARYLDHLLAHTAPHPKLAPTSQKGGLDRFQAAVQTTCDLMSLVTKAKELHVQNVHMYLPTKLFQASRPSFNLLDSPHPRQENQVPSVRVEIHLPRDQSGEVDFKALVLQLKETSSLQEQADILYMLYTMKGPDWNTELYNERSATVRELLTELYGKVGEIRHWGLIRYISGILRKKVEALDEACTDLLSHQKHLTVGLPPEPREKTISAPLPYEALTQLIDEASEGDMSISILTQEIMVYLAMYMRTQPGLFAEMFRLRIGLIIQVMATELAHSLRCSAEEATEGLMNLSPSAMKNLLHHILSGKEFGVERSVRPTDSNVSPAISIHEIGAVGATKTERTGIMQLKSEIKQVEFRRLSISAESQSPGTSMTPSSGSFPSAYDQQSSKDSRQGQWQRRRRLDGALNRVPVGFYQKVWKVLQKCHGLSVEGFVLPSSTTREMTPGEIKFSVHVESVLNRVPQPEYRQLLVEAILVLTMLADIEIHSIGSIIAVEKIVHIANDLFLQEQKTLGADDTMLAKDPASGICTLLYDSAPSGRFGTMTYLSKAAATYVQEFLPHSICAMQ
Chain of UniProt P53041 (P53041 whole entry, looked up, other chains not shown): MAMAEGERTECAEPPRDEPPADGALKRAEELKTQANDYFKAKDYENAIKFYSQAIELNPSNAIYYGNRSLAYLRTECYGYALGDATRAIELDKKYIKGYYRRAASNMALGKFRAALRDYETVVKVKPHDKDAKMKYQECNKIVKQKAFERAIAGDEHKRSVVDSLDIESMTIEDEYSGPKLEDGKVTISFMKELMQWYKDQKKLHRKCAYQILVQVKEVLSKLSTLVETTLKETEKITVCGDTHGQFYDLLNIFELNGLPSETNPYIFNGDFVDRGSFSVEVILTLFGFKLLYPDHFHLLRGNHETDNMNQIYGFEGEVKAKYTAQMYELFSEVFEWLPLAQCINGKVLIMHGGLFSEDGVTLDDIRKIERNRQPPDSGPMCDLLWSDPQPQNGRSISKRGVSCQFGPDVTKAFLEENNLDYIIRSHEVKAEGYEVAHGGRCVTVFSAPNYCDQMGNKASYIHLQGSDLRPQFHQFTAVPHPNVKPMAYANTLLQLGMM
Chain of UniProt P50479 (P50479 whole entry, looked up): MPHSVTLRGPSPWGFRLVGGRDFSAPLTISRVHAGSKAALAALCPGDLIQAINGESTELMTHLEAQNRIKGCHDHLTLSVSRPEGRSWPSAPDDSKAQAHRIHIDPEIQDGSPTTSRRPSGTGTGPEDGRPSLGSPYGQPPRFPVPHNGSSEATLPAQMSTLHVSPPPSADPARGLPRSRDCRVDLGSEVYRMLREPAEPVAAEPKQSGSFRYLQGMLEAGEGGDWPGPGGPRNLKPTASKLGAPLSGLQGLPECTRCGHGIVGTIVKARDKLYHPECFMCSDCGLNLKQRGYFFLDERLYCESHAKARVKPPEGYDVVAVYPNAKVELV
Chain of UniProt Q7RTV0 (Q7RTV0 whole entry, looked up): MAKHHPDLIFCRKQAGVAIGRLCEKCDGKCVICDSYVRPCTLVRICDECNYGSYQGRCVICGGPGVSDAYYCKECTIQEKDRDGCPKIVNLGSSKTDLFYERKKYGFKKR

Point of comparison: “PHF5A_Q7RTV0_46_ICDECNYGSYQGR (UniProt Q7RTV0)”, “probe-labelled cysteine peptide fold change” value -0.00469. Against it:
- PLEKHF2_Q9H8W4_219_ICDFCYDLLSAGDMATCQPAR (UniProt Q9H8W4) — lower, -0.498
- POFUT1_Q9H488_249_NACAMLK (UniProt Q9H488) — lower, -0.308
- PINX1_Q96BK5_94_NNHLGLGATINNEDNWIAHQDDFNQLLAELNTCHGQETTDSSDKK (UniProt Q96BK5) — higher, 0.15
- PPP6C_O00743_129_QITQVYGFYDECQTK (UniProt O00743) — higher, 0.0334
- PDIA6_Q15084_291_RTCEEHQLCVVAVLPHILDTGAAGR (UniProt Q15084) — higher, 0.0625
- PCCA_P05165_398_INGWAVECR (UniProt P05165) — higher, 0.181
- PCBP1_Q15365_158_AITIAGVPQSVTECVK (UniProt Q15365) — higher, 0.332
- PDIA3_P30101_85+92_VDCTANTNTCNK (UniProt P30101) — lower, -0.107
- PLCG2_P16885_791_SDELSFCR (UniProt P16885) — lower, -0.0321
- PHKA1_P46020_238_GGPQSVIHVLADEVQHCQSILNSLLPR (UniProt P46020) — higher, 0.143
- PPP4C_P60510_130_QITQVYGFYDECLRK<|>PPP2CB_P62714_133_QITQVYGFYDECLRK<|>PPP2CA_P67775_133_QITQVYGFYDECLRK (UniProt P67775+P62714+P60510) — higher, 0.0312
- PGGT1B_P53609_162_ALQLEDGSFCAVPEGSENDMR (UniProt P53609) — lower, -0.0186
- PGK1_P00558_367+379_GCITIIGGGDTATCCAK (UniProt P00558) — higher, 0.296
- POLE_Q07864_600_HALEEEEKVPVEQVTNFEEVCDEIK (UniProt Q07864) — lower, -0.247
- PPM1E_Q8WY54_307_QEMFPHDPAEALCR (UniProt Q8WY54) — lower, -0.144
- PPP4C_P60510_193_KQEVPHDGPMCDLLWSDPEDTTGWGVSPR (UniProt P60510) — lower, -0.0839
- PPP5D1_E7EU14_47_YQECNK<|>PPP5C_P53041_139_YQECNK (UniProt P53041+E7EU14) — higher, 0.0409
- PDIA4_P13667_555+558_DVLIEFYAPWCGHCK<|>PDIA3_P30101_406+409_DVLIEFYAPWCGHCK (UniProt P30101+P13667) — lower, -0.251
- PPP2R2D_Q66LE6_245_SFNIVDIKPANMEELTEVITAAEFHPHQCNVFVYSSSK (UniProt Q66LE6) — lower, -0.00789
- POLR2K_P53803_22_QQPMIYICGECHTENEIK (UniProt P53803) — lower, -0.0834
- PM20D2_Q8IYS1_14_MRPGGERPVEGGACNGR (UniProt Q8IYS1) — lower, -0.16
- POP1_Q99575_745_RSEVPCAPMPK (UniProt Q99575) — lower, -0.238
- PLXNB2_O15031_1504+1506_GQPCSCWPRPDSVVLEWRPGSTAQILSDLDLTSQR (UniProt O15031) — lower, -0.0809
- PPP2R5A_Q15172_72_DATSNEQQELFCQK (UniProt Q15172) — higher, 0.0287
- PDIA4_P13667_555_DVLIEFYAPWCGHCK<|>PDIA3_P30101_406_DVLIEFYAPWCGHCK (UniProt P30101+P13667) — lower, -0.287
- PDLIM4_P50479_258_CGHGIVGTIVK (UniProt P50479) — lower, -0.0847
- PPA1_Q15181_114_HTGCCGDNDPIDVCEIGSK (UniProt Q15181) — higher, 0.105
- PLEK_P08567_295_GCVVTSVESNSNGR (UniProt P08567) — lower, -0.14

Same assay, conditions: 50 µM; THP-1; incubation time: 4 h

Point of comparison: “POLE_Q07864_600_HALEEEEKVPVEQVTNFEEVCDEIK (UniProt Q07864)”, “probe-labelled cysteine peptide fold change” value -1.05. Against it:
- PLEKHF2_Q9H8W4_219_ICDFCYDLLSAGDMATCQPAR (UniProt Q9H8W4) — higher, -0.228
- POFUT1_Q9H488_249_NACAMLK (UniProt Q9H488) — higher, -0.164
- PINX1_Q96BK5_94_NNHLGLGATINNEDNWIAHQDDFNQLLAELNTCHGQETTDSSDKK (UniProt Q96BK5) — higher, 0.124
- PPP6C_O00743_129_QITQVYGFYDECQTK (UniProt O00743) — higher, 0.309
- PDIA6_Q15084_291_RTCEEHQLCVVAVLPHILDTGAAGR (UniProt Q15084) — higher, -0.132
- PHF5A_Q7RTV0_46_ICDECNYGSYQGR (UniProt Q7RTV0) — higher, -0.327
- PCCA_P05165_398_INGWAVECR (UniProt P05165) — higher, 0.357
- PCBP1_Q15365_158_AITIAGVPQSVTECVK (UniProt Q15365) — higher, -0.0314
- PDIA3_P30101_85+92_VDCTANTNTCNK (UniProt P30101) — higher, -0.048
- PLCG2_P16885_791_SDELSFCR (UniProt P16885) — higher, -0.0713
- PHKA1_P46020_238_GGPQSVIHVLADEVQHCQSILNSLLPR (UniProt P46020) — higher, -0.161
- PPP4C_P60510_130_QITQVYGFYDECLRK<|>PPP2CB_P62714_133_QITQVYGFYDECLRK<|>PPP2CA_P67775_133_QITQVYGFYDECLRK (UniProt P67775+P62714+P60510) — higher, -0.109
- PGGT1B_P53609_162_ALQLEDGSFCAVPEGSENDMR (UniProt P53609) — higher, -0.573
- PGK1_P00558_367+379_GCITIIGGGDTATCCAK (UniProt P00558) — higher, -0.173
- PPM1E_Q8WY54_307_QEMFPHDPAEALCR (UniProt Q8WY54) — higher, -0.28
- PPP4C_P60510_193_KQEVPHDGPMCDLLWSDPEDTTGWGVSPR (UniProt P60510) — higher, -0.279
- PPP5D1_E7EU14_47_YQECNK<|>PPP5C_P53041_139_YQECNK (UniProt P53041+E7EU14) — higher, -0.0811
- PDIA4_P13667_555+558_DVLIEFYAPWCGHCK<|>PDIA3_P30101_406+409_DVLIEFYAPWCGHCK (UniProt P30101+P13667) — lower, -1.15
- PPP2R2D_Q66LE6_245_SFNIVDIKPANMEELTEVITAAEFHPHQCNVFVYSSSK (UniProt Q66LE6) — higher, -0.502
- POLR2K_P53803_22_QQPMIYICGECHTENEIK (UniProt P53803) — higher, -0.286
- PM20D2_Q8IYS1_14_MRPGGERPVEGGACNGR (UniProt Q8IYS1) — higher, -0.608
- POP1_Q99575_745_RSEVPCAPMPK (UniProt Q99575) — higher, -0.307
- PLXNB2_O15031_1504+1506_GQPCSCWPRPDSVVLEWRPGSTAQILSDLDLTSQR (UniProt O15031) — higher, -0.762
- PPP2R5A_Q15172_72_DATSNEQQELFCQK (UniProt Q15172) — higher, -0.096
- PDIA4_P13667_555_DVLIEFYAPWCGHCK<|>PDIA3_P30101_406_DVLIEFYAPWCGHCK (UniProt P30101+P13667) — lower, -1.09
- PDLIM4_P50479_258_CGHGIVGTIVK (UniProt P50479) — higher, -0.546
- PPA1_Q15181_114_HTGCCGDNDPIDVCEIGSK (UniProt Q15181) — higher, 0.181
- PLEK_P08567_295_GCVVTSVESNSNGR (UniProt P08567) — higher, -0.138
